Compounds without any hit were thinned out: in the full panel of roughly 83,000, 20% have a hit.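 Note: values are percent growth. 100 is the growth of untreated cells, values between 100 and 0 indicate rising inhibition; between -100 and 0 indicates cell death.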 Unmarked numbers belong to inactive results. Calls of active or inactive are those of the source. Rule for the calls: active = growth percent below 10; inactive = the rest.
What was measured:
Assay in all cases: NCI-60 one-dose screen, 48 h (100 = growth as untreated, 0 = no growth, -100 = all killed)
Details in all cases: 10 µM unless noted
NCI-H23 lung = tested on: NCI-H23 lung
NCI-H226 lung = tested on: NCI-H226 lung
NCI-H322M lung = tested on: NCI-H322M lung
HOP-62 NSCLC = tested on: HOP-62 NSCLC
NCI-H460 lung = tested on: NCI-H460 lung
HOP-92 NSCLC = tested on: HOP-92 NSCLC
NCI-H522 lung = tested on: NCI-H522 lung
A549/ATCC NSCLC = tested on: A549/ATCC NSCLC
786-0 renal = tested on: 786-0 renal
COLO 205 colon = tested on: COLO 205 colon
DU-145 prostate = tested on: DU-145 prostate
K-562 leukemia = tested on: K-562 leukemia
MALME-3M melanoma = tested on: MALME-3M melanoma
MDA-MB-231 breast = tested on: MDA-MB-231 breast
RXF 393 renal = tested on: RXF 393 renal
SF-268 CNS = tested on: SF-268 CNS
SF-295 CNS = tested on: SF-295 CNS
SF-539 CNS = tested on: SF-539 CNS
UACC-257 melanoma = tested on: UACC-257 melanoma
M14 melanoma = tested on: M14 melanoma

| Compound | growth (NCI-H23 lung) | growth (NCI-H226 lung) | growth (NCI-H322M lung) | growth (HOP-62 NSCLC) | growth (NCI-H460 lung) | growth (HOP-92 NSCLC) | growth (NCI-H522 lung) | growth (A549/ATCC NSCLC) | growth (786-0 renal) | growth (COLO 205 colon) | growth (DU-145 prostate) | growth (K-562 leukemia) | growth (MALME-3M melanoma) | growth (MDA-MB-231 breast) | growth (RXF 393 renal) | growth (SF-268 CNS) | growth (SF-295 CNS) | growth (SF-539 CNS) | growth (UACC-257 melanoma) | growth (M14 melanoma) |
| --- | --- | --- | --- | --- | --- | --- | --- | --- | --- | --- | --- | --- | --- | --- | --- | --- | --- | --- | --- | --- |
| O=C(Nc1cccnc1Nc1ccc(F)cc1)c1cn(Cc2cccc(Oc3ccccc3)c2)nn1 | 74% | 76.6% | 78.9% | 84.7% | 80.4% | 84.8% | 64.7% | 61% | 79.2% | 91.6% | 84.5% | 18.8% | 60.9% | 61.1% | 74.2% | 54.8% | 67.7% | 63.7% | 87.4% | 37.1% |
| COc1ccc(-c2cn(-c3cc(OC)c(OC)c(OC)c3)c(=O)n2C(C)=O)cc1 | 94.9% | 88.1% | 99.6% | 83.7% | 106% | 94.2% | 73.5% | 91.8% | 35.4% | 119% | 106% | 61.7% | 90.6% | 76.7% | 109% | 107% | 78.6% | 97% | 82% | 92.6% |
| CN(C)CCCC1(c2ccc(F)cc2)OCc2cc(-c3cccc4[nH]ccc34)ccc21 (stereo not given) | 75.2% | 65.7% | 61.5% | 16.2% | -23.3% (active) | 30.6% | 28% | 28.3% | 37% | -64.2% (active) | 18.9% | -4.22% (active) | -91.6% (active) | 40.8% | 37.6% | 41% | 20% | 14% | -5.65% (active) | -68.4% (active) |
| C#CCOc1cccc(Nc2ncnc3ccc(NC(=O)CCl)cc23)c1 | -66.8% (active) | 21% | -18.8% (active) | -35.4% (active) | -19.9% (active) | -76.5% (active) | -76.3% (active) | -38.6% (active) | -81.9% (active) | -64.6% (active) | -1.66% (active) | -13.1% (active) | -76.3% (active) | -37.8% (active) | -77.1% (active) | -8.71% (active) | -67.7% (active) | -86.6% (active) | -67.1% (active) | -47.8% (active) |
| C#Cc1cccc(Nc2ncnc3ccc(-c4cncc(NS(C)(=O)=O)c4)cc23)c1 | 26.5% | 45% | 1.41% (active) | 32% | 51.6% | -12.2% (active) | 3.44% (active) | 48.8% | 40.6% | 17.7% | 28.3% | 37.2% | 33.2% | 23.7% | 7.78% (active) | 24.1% | 37.6% | 17% | 37.4% | 47% |
| N#Cc1c(-c2ccc(Cl)cc2)nc(SCC(=O)NC2=NN=C(c3ccccc3)CS2)[nH]c1=O | 76.3% | 106% | 89.7% | 68.9% | 110% | 58.2% | 66.4% | 90.6% | 93% | 80.7% | 105% | 42.4% | 75% | 78.1% | 84.5% | 91.4% | 107% | 91.4% | 84% | 72.3% |
| O=C(N/N=C/c1ccc(F)cc1)c1ccc(C(F)(F)F)nc1Nc1cccc(C(F)(F)F)c1 | 11.3% | 9.45% (active) | -14.5% (active) | -14.1% (active) | -17.7% (active) | -25.2% (active) | -15.9% (active) | -10.9% (active) | -29.7% (active) | 7.69% (active) | 17.9% | -6.25% (active) | 2.96% (active) | -11.5% (active) | -10.7% (active) | 9.8% (active) | -44.5% (active) | -0.388% (active) | -2.34% (active) | 19.9% |
| O=[N+]([O-])c1ccc(N/N=C(/C(=N/Nc2ccc([N+](=O)[O-])cc2)c2ccccc2)c2ccccc2)cc1 | 82.5% | 97.5% | 81.1% | 76.6% | 46.2% | 107% | 50.8% | 90.9% | 103% | 87.3% | 9.75% (active) | 84.4% | 100% | 81.9% | 62.8% | 104% | 69.3% | 94.2% | 98.9% | 80.2% |
| C=C(C)[C@@H]1CC[C@]2(C(=O)NCCNCCN)CC[C@]3(C)[C@H](CC[C@@H]4[C@@]5(C)C/C(=C/c6ccncc6)C(=O)C(C)(C)[C@@H]5CC[C@]43C)[C@@H]12 | 97.2% | 100% | 94.2% | 101% | 99.2% | 75.5% | 94.7% | 99.9% | 90.2% | 88.9% | 106% | 86.4% | 106% | 96.7% | 103% | 88.5% | 100% | 95.1% | 105% | 89.8% |
| O=C(NCCCCNC(=O)OCc1ccc2c(Cl)cc(Cl)c(O)c2n1)OCc1ccc2c(Cl)cc(Cl)c(O)c2n1 | 24.6% | 8.33% (active) | 34.3% | 9.48% (active) | 2.78% (active) | 48.5% | -2.86% (active) | 14.8% | 70.7% | 96.3% | 1.77% (active) | 11.6% | 43% | 25.1% | 27% | 31.3% | 22.8% | -13.7% (active) | 23.8% | 12.4% |
| CN(C)CCCC1(c2ccc(F)cc2)OCc2cc(-c3cncc4ccccc34)ccc21 (stereo not given) | 77.6% | 77.2% | 51.5% | 65% | 10.6% | 49.5% | 42.9% | 46.9% | 46.8% | 16.3% | 48.5% | 1.06% (active) | -85% (active) | 38.3% | 20.1% | 49.5% | 17.8% | 54.9% | -64.5% (active) | -56% (active) |
| COc1ccc(-c2nc(/C=C3\SC(=NCc4ccccc4)NC3=O)c3ccccn23)cc1 | -73.4% (active) | 5.75% (active) | 20.4% | -50.7% (active) | -54.6% (active) | -38.2% (active) | -36% (active) | -27.3% (active) | -96.3% (active) | -69.1% (active) | -88.6% (active) | 18.4% | -33.1% (active) | -13.9% (active) | -86.7% (active) | -37.4% (active) | 17.5% | -43.4% (active) | -17% (active) | -95.7% (active) |
| Cn1c(=O)c2[nH]c(N/N=C/c3ccccc3Br)nc2n(C)c1=O | 107% | 110% | 95.5% | 112% | 110% | 104% | 89.7% | 101% | 96.9% | 137% | 104% | 87.9% | 107% | 97.8% | 121% | 104% | 92.2% | 113% | 117% | 99.9% |
| O=C(Cn1c(=O)sc2nc3ccccc3nc21)Nc1ncc(Cc2cccc(Cl)c2Cl)s1 | 97.1% | 86.5% | 97.1% | 97.2% | 104% | 100% | 82.5% | 99.6% | 99.8% | 95.6% | 112% | 102% | 117% | 90.6% | 109% | 94.4% | 102% | 98.7% | 107% | 100% |
| COCCn1c(-c2csc(-c3cn(C)c4ccc(OC)cc34)n2)cc2cccnc21 | 63.8% | 81.3% | 82.4% | 60.9% | 21.7% | 67.5% | -24.5% (active) | 48% | 30.9% | 37.5% | 62.7% | -25.5% (active) | 106% | 43.6% | 52.3% | 64.1% | 58.9% | 58.9% | 54.5% | 44.2% |

Reference: PubChem BioAssay (NCI)
